Results: PubChem BioAssay AID1117283 (Broad Institute, 2014)
Entries with a potency or affinity are not part of this list. Unmarked numbers belong to inactive results.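 The calls were made as follows: active = fluorescent signal decreased by at least 40%; inconclusive = no clear call, values can overlap the other calls; inactive = the rest, including activity opposite to the expected direction.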

assay: fibronectin fibrillogenesis inhibitors in fibroblasts, dose response, AH1F cells, Alexa488-fibronectin fluorescence, cherry-pick, set 2 (AID 1117283); conditions: Alexa488-fibronectin deposition fluorescence, overnight; series mostly up to 35 µM; activity change, negative = inhibition: at the top concentration;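 also: AH1F fibroblasts given Alexa488-labelled fibronectin at 24 nM final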

| SMILES | activity change, negative = inhibition |
| --- | --- |
| CC(C)C(=O)Nc1ccc2c(c1)C(=O)N(C)[C@@H]1CC[C@H](CC(=O)O)O[C@@H]1CO2 | 7.63% |
| O=C(c1cccnc1)N1C[C@@H]2[C@H](c3ccccc31)[C@@H](CO)N2CC1CCCC1 | -3.72% |
| CO[C@H]1CN(C)C(=O)c2cc(NC(=O)Nc3ccc(Cl)c(Cl)c3)ccc2OC[C@H](C)NC[C@H]1C | -2.19% |
| O=S(=O)(c1ccccc1F)N1CC[C@@H]2[C@H]1c1cc(-c3cccc(F)c3)ccc1N[C@@H]2CO | 2.9% |
| Cc1ccc(CS(=O)Cc2ccc(C(=O)NC3CCCC(C)C3C)o2)cc1 (stereo not given) | -3.83% |
| O=S(=O)(c1cccc(F)c1)N1CC[C@@H]2[C@H]1c1cc(-c3cccc(F)c3)ccc1N[C@@H]2CO | -11.1% |
| Cc1ccc(S(=O)(=O)N2CC[C@H]3[C@H](CO)Nc4ccc(-c5cccc(C(=O)N(C)C)c5)cc4[C@H]32)cc1 | 3.11% |
| CCOc1cccc(C(=O)Nc2ccc(N(CC)CC)cc2)c1 | 1.45% |
| Cc1ccc(-c2nc3ncccc3o2)cc1NC(=O)c1ccco1 | 7.73% |
| N#Cc1ccc(-c2ccc3c(c2)[C@@H]2[C@@H](CCN2S(=O)(=O)c2ccccc2F)[C@H](CO)N3)cc1 | 27.1% |
| COc1cccc(-c2ccc3c(c2)[C@@H]2[C@@H](CCN2S(=O)(=O)c2cccc(OC)c2)[C@@H](CO)N3)c1 | -8.07% |
| CO[C@H]1CN(C)C(=O)c2cc(NC(=O)Nc3cc(Cl)cc(Cl)c3)ccc2OC[C@@H](C)NC[C@@H]1C | 4.31% |
| Cc1ccc(C(O)c2ncc(-c3cccc4ccccc34)[nH]2)cc1F (stereo not given) | -7.33% |
| CCOC(=O)C1=C(C)Nc2nc3ccccc3n2C1c1ccncc1 (stereo not given) | -4.18% |
| N#C[C@H]1[C@@H](c2ccccc2C2=CCCCC2)[C@H](CO)N1S(=O)(=O)c1ccccc1 | 3.14% [at 30 µM] |
| CCOC(=O)c1nnn(-c2ccc(OC)cc2)c1N | 2.85% |
| NC(=O)C1=C[C@H](c2coc3ccccc3c2=O)C[C@H](OCCCCO)O1 | 12.8% |
| C[C@@H]1CN([C@@H](C)CO)C(=O)c2cccc(NC(=O)Nc3ccc(C(F)(F)F)cc3)c2O[C@@H]1CN(C)C(=O)Nc1cccc2ccccc12 | 5.92% |
| COCC(=O)Nc1ccc2c(c1)C(=O)N(C)[C@H]1CC[C@@H](CC(=O)NCc3ccccc3Cl)O[C@H]1CO2 | 8.86% |
| CO[C@@H]1CN(C)C(=O)c2ccc(NC(=O)c3ccc(-c4ccccc4)cc3)cc2OC[C@H](C)NC[C@@H]1C | -8.9% |
| C[C@@H]1CN([C@@H](C)CO)C(=O)c2cc(-c3ccccc3)cnc2O[C@@H]1CN(C)C(=O)c1cccc(F)c1 | -1.84% |
| CC(C)Cc1nnc(NC(=O)CSc2nc(N)cc(=O)[nH]2)s1 | 4.83% |
| C[C@H](CO)N1C[C@H](C)[C@@H](CN(C)Cc2ccccc2)Oc2ncc(-c3ccccc3)cc2C1=O | 11.5% |
| CN(C)C(=O)c1ccc(-c2ccc3c(c2)[C@@H]2[C@@H](CCN2C(=O)c2ccc(F)cc2)[C@H](CO)N3C)cc1 | 10.2% |
| CCCCOc1ccc(C(C)NC(=O)C2CCCN(S(=O)(=O)CCC)C2)cc1 (stereo not given) | 2.62% |
